# Most compounds without a hit are left out; they make up all but 2.4% or so of the library.
# HTR2A ag = agonists of mouse serotonin 5-HT2A receptor (HTR2A) | CHO-K1 mHTR2A beta-arrestin complementation, luminescence; percent of 30 µM serotonin response | activation, % at 7.6 µM | hit rate 0.66% among 360,000 | AID 624169;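 active means activation above a run cutoff, the mean activation of all tested compounds plus 3 SD, cut at about 14% in these data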;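 further: 0% = plate median of compound wells and 100% = 30 µM serotonin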
# ABHD5-PLIN5 inh = inhibitors of human ABHD5-perilipin-5 interaction; hit rate 0.78% among 360,000; inhibition, % at 4 µM; Q00G26+Q8WTS1; Split G. princeps luciferase complementation, luminescence, 4 h;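 active means inhibition above the mean inhibition across every tested compound plus 3 SD, cut at about 22% in these data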;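 further: 0% = DMSO only wells and the 100% control is not disclosed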
# Target sequence (Q00G26 whole entry, looked up): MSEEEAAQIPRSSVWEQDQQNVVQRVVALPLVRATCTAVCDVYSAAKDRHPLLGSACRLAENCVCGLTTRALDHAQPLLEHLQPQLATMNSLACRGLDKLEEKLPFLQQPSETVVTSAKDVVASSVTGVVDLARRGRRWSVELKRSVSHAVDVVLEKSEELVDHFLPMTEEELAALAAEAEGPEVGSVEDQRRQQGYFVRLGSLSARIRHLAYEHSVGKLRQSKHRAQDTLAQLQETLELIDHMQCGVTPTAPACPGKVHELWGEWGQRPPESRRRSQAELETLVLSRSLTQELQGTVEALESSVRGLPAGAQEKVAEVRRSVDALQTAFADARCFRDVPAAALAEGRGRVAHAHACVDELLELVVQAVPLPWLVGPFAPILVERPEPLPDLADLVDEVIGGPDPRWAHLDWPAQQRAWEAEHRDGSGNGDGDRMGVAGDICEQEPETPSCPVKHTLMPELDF
# Target sequence (Q8WTS1 whole entry, looked up): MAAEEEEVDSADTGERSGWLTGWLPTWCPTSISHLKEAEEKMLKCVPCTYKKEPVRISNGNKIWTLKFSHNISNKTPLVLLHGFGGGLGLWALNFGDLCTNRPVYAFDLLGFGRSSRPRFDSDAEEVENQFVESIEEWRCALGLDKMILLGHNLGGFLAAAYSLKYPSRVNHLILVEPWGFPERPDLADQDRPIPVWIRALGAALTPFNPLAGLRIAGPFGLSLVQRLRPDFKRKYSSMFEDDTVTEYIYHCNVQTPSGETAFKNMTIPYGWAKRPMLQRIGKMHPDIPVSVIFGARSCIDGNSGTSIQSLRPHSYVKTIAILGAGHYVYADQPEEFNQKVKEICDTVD
# NOD2 RIPK2 PPI = blocks binding of human NOD2 to RIPK2; inhibition, % at 4.98 µM; O43353; CHO BLA complementation NOD2-RIPK2, CCF4 ratio; hit rate 0.38% among 360,000; in the data active means inhibition above about 21%;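 further: 0% = vehicle only and 100% = reference blocker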
# TLR4 MyD88 comp = blocks binding of human TLR4 to MyD88; O00206+Q99836; HeLa CL3-4 TLR4/MyD88 BLA complementation, FRET ratio; inhibition, % at 8.4 µM; hit rate 0.18% among 200,000; in the data active means inhibition above about 25%;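 further: 0% = vehicle and 100% = reference inhibitor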
# CRFBP-R2 block = blocks CRF-induced signaling of the CRF-BP/CRF-R2 complex. HEK293 CRF-R2/CRF-BP, CRF-induced calcium fluorescence. inhibition, % at 11.8 µM. hit rate 0.59% among 350,000. AID 588475;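 active means inhibition of the ligand-induced calcium signal above about 50% at the single tested concentration, limit read from the data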
# TLR9-MyD88 block = blocks human TLR9 binding to MyD88; Q9NR96+Q99836; CHO BLA complementation TLR9-MyD88, CCF4 FRET ratio; inhibition, % at 4.98 µM; hit rate 0.21% among 340,000;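 active means inhibition above the mean over all tested compounds plus 3 SD, cut at about 21% in these data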;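 further: 0% = DMSO only wells and 100% = clavulanate BLA inhibitor control wells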
# TLR4 MyD88 cnf = TLR4-MyD88 interaction inhibition confirmed; hit rate 50% among 350; shares compounds with TLR4 MyD88 comp; AID 941; HeLa CL3-4 BLA complementation, CCF4 FRET ratio; inhibition, % at 8.4 µM;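 active means mean inhibition across three repeat runs above about 25% carried over from the earlier screen, limit read from the data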;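 further: plate controls were DMSO only for no effect and clavulanic acid blocking BLA at full dose for full effect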
# BLA inhibitor ct = inhibits beta-lactamase activity, counter-screen to TLR4-MyD88 binding inhibitors; shares compounds with TLR4 MyD88 comp; HeLa BLA reporter, CCF4 FRET ratio; hit rate 63% among 350; inhibition, % at 8.4 µM; AID 1237;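 active means mean inhibition over three repeats above about 26% taken from the earlier screen, limit read from the data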;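 further: HeLa cells stably expressing beta-lactamase reporter as counterscreen for TLR4-MyD88 inhibitors; 0% = DMSO and 100% = clavulanic acid full inhibition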
# TLR9-MyD88 conf = confirmation of human TLR9-MyD88 binding inhibitors; shares compounds with TLR9-MyD88 block; CHO TLR9/MyD88 BLA complementation, CCF4 FRET ratio; inhibition, % at 4.98 µM; hit rate 51% among 680; AID 540250;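 active means mean inhibition across three repeats above about 21% taken from the earlier screen, limit read from the data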;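 further: blue over green emission ratio reports constitutive TLR9 MyD88 association via BLA complementation; 0% = DMSO vehicle wells and 100% = clavulanate BLA inhibitor wells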
# BLA counter-1 = non-selective beta-lactamase inhibitors in TLR9-MyD88 counter-screen. shares compounds with TLR9-MyD88 block. hit rate 7% among 680. CHO-BLA cells, CCF4 FRET ratio, BLA reporter. inhibition, % at 4.98 µM;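 active means mean inhibition above a 50% cutoff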;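 further: counterscreen of TLR9-MyD88 hits on CMV-driven BLA in CHO-K1 cells; 0% = DMSO alone and 100% = clavulanate blocking BLA; higher means less blue over green ratio so more BLA blockade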
# TLR9 CHO tox = CHO cell toxicity counter-screen for TLR9-MyD88 inhibitors. shares compounds with TLR9-MyD88 block. TLR9-MyD88 CHO cells cytotoxicity, luminescence. inhibition, % at 4.98 µM. hit rate 39% among 680; in the data active means inhibition above about 11%
# NOD2-RIPK2 conf = NOD2-RIPK2 interaction inhibition confirmed. CHO cells, NOD2-RIPK2 BLA complementation, CCF4 FRET. inhibition, % at 4.98 µM. hit rate 70% among 1,200. AID 624370. shares compounds with NOD2 RIPK2 PPI;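 active means mean inhibition across replicates above a set limit taken from the earlier primary screen, cut at about 21% in these data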;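 further: 0% = DMSO-only wells and the high end = clavulanate BLA-blocked wells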
# BLA counter-2 = hits BLA reporter in NOD2-RIPK2 inhibitor counterscreen. AID 624371. hit rate 57% among 1,200. CHO BLA reporter, CCF4 FRET ratio. inhibition, % at 4.98 µM. shares compounds with NOD2 RIPK2 PPI;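 active means mean inhibition above the low-control mean inhibition plus three low-control SD, cut at about 11% in these data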;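 further: 0% = DMSO only wells and 100% = clavulanate high control wells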
# Active calls of the source: *; i = inactive; nt = not tested or not shown.
SMILES,HTR2A ag,ABHD5-PLIN5 inh,NOD2 RIPK2 PPI,TLR4 MyD88 comp,CRFBP-R2 block,TLR9-MyD88 block,TLR4 MyD88 cnf,BLA inhibitor ct,TLR9-MyD88 conf,BLA counter-1,TLR9 CHO tox,NOD2-RIPK2 conf,BLA counter-2
O=c1c2c3c(sc2n(CCN2CCCCC2)c(=O)n1Cc1ccco1)CCCCC3,-3.2,7.4,-1.4,2.4,-58.3,-3.8,nt,nt,nt,nt,nt,nt,nt
CCCCNc1c2c3c(cccc3n(C)c1=O)C(=O)c1ccccc1-2,-3.1,-0.8,47.4*,40.8*,-272.5,35.7*,25.9*,46.9*,25.7*,25.8,6.3,51.8*,57.5*
C/C(=N\Nc1ccc([N+](=O)[O-])cc1)c1ccc2c(c1)OCO2,2.8,5.0,23.4*,31.9*,-39.1,31.9*,34.7*,60.4*,27.7*,27.0,7.7,19.1,24.9*
COc1ccccc1CCC(=O)Nc1ccc2c(c1)c(=O)n(C)n2C,3.7,0.3,-0.8,nt,nt,nt,nt,nt,nt,nt,nt,nt,nt
CC(C)C[C@H]1COc2cccc(N3CCN(Cc4ccccc4F)CC3)c2S(=O)(=O)N1,-1.2,-5.4,7.6,nt,nt,nt,nt,nt,nt,nt,nt,nt,nt
CCCCCCCCn1c2c(c(=N)c3ccccc31)CCC2,-1.9,7.3,21.4*,34.6*,-19.1,nt,22.3,27.5*,nt,nt,nt,16.3,-2.2
CC(=O)NCCC(=O)Nc1ncc(S(=O)(=O)c2ccc([N+](=O)[O-])cc2)s1,3.6,9.9,-2.0,nt,-1.0,-2.4,nt,nt,nt,nt,nt,nt,nt
CCOc1ccc(CCN2C(=S)N([C@@H](Cc3ccc(O)cc3)CN3CCC[C@@H]3CN3C(=S)NC[C@@H]3Cc3ccccc3)C[C@@H]2Cc2ccc(O)cc2)cc1,-1.8,19.1,-1.7,nt,nt,nt,nt,nt,nt,nt,nt,nt,nt
CCCN(c1ccc(C(=O)OC)cc1)S(=O)(=O)c1ccccc1,-0.4,-1.8,4.3,-15.4,15.3,-1.9,nt,nt,nt,nt,nt,nt,nt
O=c1oc2cc(O)ccc2cc1-c1nc2c(s1)CCc1ccccc1-2,3.7,-5.1,44.5*,52.5*,-232.1,46.9*,68.6*,99.0*,66.7*,78.7*,2.0,72.1*,84.8*
O=c1oc2ccccc2cc1-c1nc2c(s1)CCc1ccccc1-2,0.3,-5.1,40.1*,31.4*,-66.1,48.7*,47.0*,81.1*,50.5*,57.5*,-1.6,68.6*,78.6*
O=C1NC[C@@H](CCCCN2CCN(CCc3ccccc3)C(=O)C2=O)N(Cc2ccccc2)C1=O,0.0,1.2,-13.7,nt,nt,nt,nt,nt,nt,nt,nt,nt,nt
CN(C)c1ccc(/C=C/C(=O)c2cccc(Br)c2)cc1,-3.0,8.0,60.0*,63.5*,-346.1,32.9*,66.2*,89.7*,27.5*,34.1,-1.6,63.6*,67.7*
CC(C)C[C@@H](CN1CCC[C@@H]1CN1C(=S)NC[C@@H]1Cc1ccc(O)cc1)N1C[C@H](Cc2ccc(O)cc2)N(CCc2ccccc2)C1=S,1.6,9.3,-1.0,nt,nt,nt,nt,nt,nt,nt,nt,nt,nt
Cn1c(=O)c(NCCc2ccccc2)c2c3c(cccc31)C(=O)c1ccccc1-2,0.0,0.5,37.9*,38.6*,-206.5,36.7*,39.1*,64.0*,36.6*,38.1,-1.9,62.7*,70.9*
C/C(=N\Nc1ccc([N+](=O)[O-])cc1)c1cc2ccccc2o1,-8.9,5.7,56.8*,60.1*,-59.1,58.4*,54.1*,86.8*,43.9*,45.8,1.7,66.5*,71.9*

# Assay outcomes deposited in PubChem BioAssay by several laboratories.
